Bioassay records (PubChem BioAssay)
VHR inh color = VHR1 phosphatase inhibitors, primary screen, biochemical, colorimetric, HTS. 0.7% of 50,000 active. inhibition, % at 20 µM. recombinant VHR phosphatase, colorimetric substrate read-out. Dual specificity protein phosphatase 3 (Homo sapiens), P51452; in the data active = inhibition above about 60%
Target sequence (P51452 whole entry, looked up): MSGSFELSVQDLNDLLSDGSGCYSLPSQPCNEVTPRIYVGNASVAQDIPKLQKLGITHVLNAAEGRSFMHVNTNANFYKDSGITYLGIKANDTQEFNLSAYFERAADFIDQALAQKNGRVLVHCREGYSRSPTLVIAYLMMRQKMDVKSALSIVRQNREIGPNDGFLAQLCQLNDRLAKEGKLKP
A number is an active result; - = inactive; + = active, no number. Many of the other results were omitted from the sample, so hits are more common in it than they were.

SMILES | VHR inh color
COc1cccc(C(=O)N2CCN(Cc3cccc(Cl)c3)CC2)c1 | -
Cc1cc(C)c(NC(=O)C2C3CCC4C(CCC32)C4(Cl)Cl)c(C)c1 (configuration not stated) | 102.6
C#CCSc1nnc2c3ccccc3n(CC=C)c2n1 | -
COc1ccc(-c2nc3cc(N)ccc3o2)cc1OC | -
COc1ccccc1-n1c(O)c(C=Nc2ccccc2Cl)c(=O)[nH]c1=O | -
O=C(NN1C(=O)c2ccccc2C1=O)c1ccc2c(c1)C(=O)N(c1ccc(Sc3ccc([N+](=O)[O-])cc3)cc1)C2=O | -
COc1ccc(-c2cc(C(=O)NCCc3ccccc3)c3ccccc3n2)c(OC)c1 | 102
CC(=O)Nc1ccccc1NC(=O)Cc1cccs1 | -
CCOC(=O)C1=NNC(C(=O)c2ccccc2)C1c1ccc(Br)cc1 (configuration not stated) | -
Clc1ccc(CN2CCN(/N=C/c3ccc(Cl)c(Cl)c3)CC2)cc1 | -
C=COCCNC(=O)C(=O)Nc1ccccc1 | -
O=C(O)C1C(C(=O)Nc2ccccc2)C2C=CC1C21CC1 (configuration not stated) | -
COc1ccc(/C=N/n2c(C)nnc2C)cc1Br | -
COC(=O)c1ccc(-n2ncnc2-c2ccc(Cl)c([N+](=O)[O-])c2)cc1 | -
C=CCN1C(=O)/C(=C\c2ccc(Br)cc2)C(=O)NC1=S | -
COc1cccc(-c2cc(C(=O)Nc3nn[nH]n3)c3ccccc3n2)c1 | -
CCc1ccc(N2C(=O)/C(=C/c3ccc(I)o3)C(=O)NC2=S)cc1 | -
CCCOC(=O)c1ccc(NC(=O)c2cc(Cl)c(OC)c(Cl)c2)cc1 | -
CCOC(=O)c1c(NC(=O)CNC(C)C)sc2c1CCC2 | -
COc1ccc(-c2csc(/C(C#N)=C\c3sccc3C)n2)cc1 | -
COc1cccc(CN2CCN(Cc3ccccn3)CC2)c1 | -
Cc1cc(/C=C2\NC(=O)NC2=O)c(C)n1-c1ccc(N(C)C)cc1 | -
Cc1ccc(S(=O)(=O)N/N=C/c2ccc(OS(=O)(=O)c3cccc([N+](=O)[O-])c3)cc2)cc1 | -
CS(=O)(=O)N(CC(=O)NC1CC1)c1ccc(Cl)cc1 | -
CC(=O)c1ccc(NC(=O)Nc2ccccc2C)cc1 | -
SMILES | VHR inh color
CCOc1ccc(C(=O)Nc2ccc(N3CCOCC3)c(Cl)c2)cc1Cl | -
CSc1ccc(C2Nc3ccccc3NC3=C2C(=O)CC(c2ccc4c(c2)OCO4)C3)cc1 (configuration not stated) | -
COc1cccc(/C=C2/C(=O)NC(=O)N(c3cc(C)cc(C)c3)C2=O)c1O | -
O=c1[nH]c(N/N=C\c2c(Cl)cccc2Cl)nnc1-c1ccccc1 | -
NC1=NC(=O)/C(=C\c2ccc(-c3ccc([N+](=O)[O-])cc3)o2)S1 | 77
COc1ccc(NC(=O)C2COc3ccccc3O2)c(OC)c1 (configuration not stated) | -
c1ccc2c(CNC34CC5CC(CC(C5)C3)C4)c[nH]c2c1 | +
CCOC(=O)CCN1C(=O)/C(=C/c2ccccc2)SC1=S | -
NC1=NC(=O)/C(=C\c2ccc(-c3ccccc3Cl)o2)S1 | -
CCc1ccc(OCC(=O)Nc2ccccc2C(F)(F)F)cc1 | 112
CC(C)(C)c1cc(N2C(=O)C(=O)/C(=C(/O)c3ccc(Cl)cc3)C2c2ccc([N+](=O)[O-])cc2)no1 (configuration not stated) | -
COc1ccc(Cl)cc1C(=O)Nc1ccccc1F | -
CC1(C)c2ssc(=S)c2-c2ccccc2N1C(=O)CN1CCCCC1 | 97.9
COc1ccc(N2C(=O)Cn3c2nc2c3c(=O)n(C)c(=O)n2C)cc1 | -
CN1C(=O)/C(=C\c2ccc(Sc3ccc(Cl)cc3)o2)SC1=S | 62.1
O=C(NCCN1CCOCC1)c1cnn2c(C(F)(F)F)cc(-c3ccco3)nc12 | -
O=C(O)c1ccccc1C(=O)Nc1cccc(-c2cn3ccccc3n2)c1 | -
O=C1CC(c2ccccc2)CC2=C1C(c1ccc(Cl)c(Cl)c1)Nc1ccccc1N2 (configuration not stated) | -
COc1ccc(N2C(=O)NC(=O)/C(=C/c3cccc(OC)c3O)C2=O)cc1 | -
Cc1cc(C)c2nc(Nc3ncc(O)[nH]3)nc(C)c2c1 | -
COc1cc(C2Nc3cc(C)c(C)cc3NC3=C2C(=O)CC(C)(C)C3)cc(Br)c1OC (configuration not stated) | -
COc1ccc(C2CC(=O)C3=C(C2)Nc2ccccc2NC3c2ccncc2)cc1OC (configuration not stated) | -
CCCCOC(=O)c1ccc(NC(C)=O)cc1 | -
O=C1C(=Cc2ccc(I)o2)C(=O)c2ccccc21 | -
Cc1cc(Cl)ccc1OCC(=O)N1CCC(C(N)=O)CC1 | -
SMILES | VHR inh color
CCOc1ccc(NC(=S)NC(NC(=O)c2ccccc2)C(Cl)(Cl)Cl)cc1 (configuration not stated) | -
CCc1ccc(NC(=O)CSc2nnc(-c3ccco3)n2-c2ccccc2)cc1 | -
Cc1cc(/C=N\Nc2ccc([N+](=O)[O-])cn2)c(C)n1-c1ccc(O)cc1 | 85
Cc1ccc(-c2ccccc2)n1-c1ccc(Cl)c(C(=O)O)c1 | -
COc1cc(C(=O)O)c(-n2c(C)ccc2C)cc1OC | -
COc1ccccc1CN1CCN(Cc2ccccn2)CC1 | -
CC(C)(C)C1CCc2c(sc3c2c(=O)n(Cc2ccccc2)c2n[nH]c(=S)n32)C1 (configuration not stated) | -
COc1ccc(C2C3C(=O)N(c4ccccc4)C(=O)C3N3CCCN23)cc1 (configuration not stated) | 88.6
COc1ccc([N+](=O)[O-])cc1NC(=O)c1c(Cl)cccc1Cl | -
COC(=O)c1c(NC(=O)c2cccc(OC)c2)sc2c1CCCC2 | -
COc1cc2c(cc1NCc1ccncc1)oc1ccccc12 | -
O=C1N/C(=N/N=C/c2ccco2)SC1Cc1ccc(Cl)cc1Cl (configuration not stated) | -
CCCCCSc1nnc2c(n1)[nH]c1ccccc12 | -
Cc1cccc(NC(=O)C2C(c3ccccc3)C=CC(c3ccccc3)C2C(=O)O)c1C (configuration not stated) | 97.9
Cc1cc(C)c2c(c1)NC(c1ccc([N+](=O)[O-])cc1)C1CC=CC21 (configuration not stated) | -
O=C(O)C(Cc1ccccc1)N1C(=O)/C(=C/c2ccc(Cl)cc2Cl)SC1=S (configuration not stated) | 82.8
Cc1ccc(NC(=O)C2C3C4CCC(C4)C23)cc1 (configuration not stated) | -
COc1cc(N)ccc1-n1c(C)ccc1C | 70.1
COc1ccc(NC(=O)c2ccc(CN3CCN(Cc4ccccc4)CC3)cc2)cc1 | -
CCOC(=O)C1=C(C)N(C)C(=O)NC1c1ccc(OC)c(OC)c1OC (configuration not stated) | -
Cc1cc(C)c(NC(=O)C2C3C4CCC(C4)C23)c(C)c1 (configuration not stated) | 113.9
COc1cccc(NC(=O)C2(C)CC3c4ccccc4C2c2ccccc23)c1 (configuration not stated) | -
CC(=O)Nc1ccc(C2Nc3cc(C)c(C)cc3NC3=C2C(=O)CC(C)(C)C3)cc1 (configuration not stated) | 100.1
Cc1c(Cl)cccc1NC(=O)C1(C)CC2c3ccccc3C1c1ccccc12 (configuration not stated) | 79
Cn1c(=O)c2c(nc(N/N=C/c3ccccc3Cl)n2Cc2ccccc2)n(C)c1=O | -
SMILES | VHR inh color
COc1cccc(NC(=O)C2C3CCC4C(CCC32)C4(Cl)Cl)c1 (configuration not stated) | -
CNCCOc1nc(-c2ccccc2)cc(-c2ccccc2)n1 | -
Cc1cccc(COc2ccc3c(c2)oc(=O)c2ccccc23)c1 | 96
Cc1cccc(-n2c(/C=C\c3ccc(Cl)cc3)nc3ccccc3c2=O)c1 | -
C=CCN1C(=O)/C(=C\C=C\c2ccco2)C(=O)NC1=S | 88
Cc1cc(/C=N\Nc2ccc([N+](=O)[O-])cn2)c(C)n1-c1ccc(C(=O)O)cc1 | -
N/C(=N/c1nc2ccccc2o1)NC(=O)c1sc2ccccc2c1Cl | -
O=C(NCC1COc2ccccc2O1)C(c1ccccc1)c1ccccc1 (configuration not stated) | -
CCc1ccc(-n2c(C)cc(/C=N/NC(=O)c3ccncc3)c2C)cc1 | 87
CC(C)c1ccc(/C=C2\SC(=S)NC2=O)cc1 | -
CCc1nnc(NS(=O)(=O)c2ccc(NC(=O)/C=C/c3cccc([N+](=O)[O-])c3)cc2)s1 | -
